Test [1] can be described thus: viability loss in pontine glioma line – cell-based, SU-DIPG-IV, MIPE4.0, CellTiter-Glo, qHTS, dose response (AID 1347063; cut-off not given, nearly all actives have AC50 up to about 30 µM;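 also: compound exposure lasted 48 hours before the viability readout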). The note with it: CellTiter-Glo ATP luminescence.
Test [2] in a line: viability loss in pontine glioma line – cell-based, SU-DIPG-XIII, MIPE5.0, CellTiter-Glo, qHTS, dose response (AID 1347064; cut-off not given, nearly all actives have AC50 up to about 23 µM;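 as to AC50: cells exposed to compound for 48 hours before the viability read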). The settings on record: CellTiter-Glo ATP luminescence.
Test [3] can be described thus: viability loss in pontine glioma line – cell-based, SU-DIPG-XXV, MIPE5.0, CellTiter-Glo, qHTS, dose response (AID 1347065).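 Also: cells exposed to compound for 48 hours before ATP readout.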 The note with it: CellTiter-Glo ATP luminescence.
Test [4] in a line: growth inhibition of DIPG cells – cell-based, MIPE4.0 library, CellTiter-Glo luminescence, qHTS (AID 1347066; cut-off not given, nearly all actives have AC50 up to about 30 µM;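 also: cells exposed to compound for 48 hours before readout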). The settings on record: SU-DIPG-VI viability, CellTiter-Glo ATP luminescence.
The nature of test [5]: JHH-DIPG-1 glioma cell viability, MIPE5.0 library, CellTiter-Glo luminescence, qHTS (AID 1347067).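 Also: cells exposed to compound for 48 hours before readout.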 The settings on record: JHH-DIPG-1 glioma viability, CellTiter-Glo ATP luminescence.
Test [6] in a line: liver-stage malaria parasite load reduction – cell-based, known kinase inhibitor set, luminescence, hepatoma host viability (AID 624392; call rule not given here;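 also: infected cells incubated roughly two days before readout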). The settings on record: Plasmodium liver stage in hepatoma cells, luciferase luminescence, concentration not given here; liver cell % of control: measured here: host liver cell viability; parasite % of control: stronger effect = lower value.
A short description of test [7]: growth inhibition, single agents and combos, LFS_MB_1R, cell-based, cisplatin or BGB combos, synergistic combos for chromothripsis tumors (AID 1671452; in the data active = inhibition above about 80%;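 also: cells exposed for 96 hours before readout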). The note with it: LFS_MB_1R medulloblastoma cells, stronger effect = higher value.
Test [8] in a line: growth inhibition, single agents and combos, CRL2098, cell-based, BGB or cisplatin IC20 combos, synergistic combos for chromothripsis tumors (AID 1671454; in the data active = inhibition above about 80%;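 also: cells exposed for 96 h before readout; 0% = vehicle DMSO and 100% = killing by high DMSO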). The settings on record: CRL2098 osteosarcoma cells, drug combinations, stronger effect = higher value.
Test [9] is described as follows: growth inhibition, single agents and combos, HD-MB03, cell-based, BGB or cisplatin IC20 combos, synergistic combos for chromothripsis tumors (AID 1671455; in the data active = inhibition above about 83%;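 also: 0% = vehicle DMSO and 100% = high DMSO as cytotoxic control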). The note with it: HD-MB03 medulloblastoma cells, stronger effect = higher value.
Test [10] in a line: growth inhibition, single agents and combos, UWB1.289, cell-based, BGB or cisplatin combos, synergistic combos for chromothripsis tumors (AID 1671456; in the data active = inhibition above about 80%;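 also: cells exposed to compound for four days; 0% = vehicle DMSO and 100% = killing by high DMSO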). The note with it: UWB1.289 ovarian carcinoma cells, stronger effect = higher value.
The nature of test [11]: growth inhibition, single agents and combos, LFS_MB_2R, cell-based, cisplatin combos, synergistic combos for chromothripsis tumors (AID 1671457; in the data active = inhibition above about 80%;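 also: cells exposed to compound for four days before readout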). The settings on record: LFS_MB_2R medulloblastoma cells, stronger effect = higher value.
Test [12] is described as follows: growth inhibition, MDA-MB-436, cell-based, BGB or cisplatin combos, synergistic combos for chromothripsis tumors (AID 1671458; call rule not given here;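 also: cells exposed for 96 hours; 0% = vehicle DMSO and 100% = killing by high DMSO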). The note with it: MDA-MB-436 breast carcinoma growth inhibition, drug combinations, stronger effect = higher value.
The nature of test [13]: UWB1.289_BRCA1 ovarian cancer growth, cell-based, BGB or cisplatin combinations (AID 1671459; in the data active = inhibition above about 80%). The settings on record: UWB1.289 BRCA1 ovarian carcinoma, drug combinations, stronger effect = higher value.
Test [14] is described as follows: drug combination toxicity in non-malignant astrocytes – cell-based, BGB or cisplatin IC20 combos, cytotoxicity control for chromothriptic childhood tumor combination screen (AID 1671460; in the data active = inhibition above about 80%;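 also: cells exposed to compounds for 96 hours before viability readout; 0% = vehicle and 100% = killing control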). The settings on record: Human astrocytes, viability inhibition, drug combinations, at 0.5 µM, stronger effect = higher value.
A short description of test [15]: BT084 cell growth, single and combined drugs, ICGC_MB145, cisplatin and BGB IC40 combos (AID 1671461; in the data active = inhibition above about 80%;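 also: cells exposed to drugs for 96 hours; 0% = vehicle DMSO and 100% = high DMSO full killing control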). The note with it: BT084 medulloblastoma cells, drug combinations, stronger effect = higher value.
Test [16] is described as follows: RCMB18 cell growth, single agent and combined, cisplatin and BGB IC40 combos (AID 1671462; in the data active = inhibition above about 80%;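 also: cells exposed to compound for four days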). The settings on record: RCMB18 medulloblastoma cells, stronger effect = higher value.
A short description of test [17]: CRL1545 cell growth, single agent and combined, cisplatin and BGB IC20 combos (AID 1671464; in the data active = inhibition above about 80%;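 also: cells exposed to compound for 96 hours before readout; 0% = vehicle DMSO and 100% = high DMSO killing control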). The settings on record: CRL1545 osteosarcoma cells, stronger effect = higher value.
Test [18] is described as follows: viability loss in pontine glioma line – cell-based, SU-DIPG-XVII, MIPE5.0, CellTiter-Glo, qHTS, dose response (AID 1347060).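 As to AC50: cells exposed to compound for 48 hours before viability readout.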 The note with it: CellTiter-Glo ATP luminescence.
Where [19] appears, read: measured here: combination with cisplatin, at 0.5 µM.
Where [20] appears, read: measured here: combination with cisplatin, at 5 µM.

Values joined by “and” are separate entries in the source; they are usually repeats but may differ in a detail not shown here. Equal values may be shown once. Inconclusive results are not listed. Active and inactive are the calls of the source. Unless noted, the limit is not given here; nearly all actives have AC50 up to about 26 µM.

`Clc1ccc(-c2nc3sccn3c2/C=N/OCc2ccc(Cl)c(Cl)c2)cc1`: the call in [1], in [4] and in [5] was inactive. Besides, the AC50 is 20.9 µM (active) in test [2] and 23.5 µM (active) in test [3].
For `Cc1ccccc1C(=O)c1ccc(Nc2ccc(Br)cc2N)cc1Cl`, the results for the AC50 in test [2], in test [3] and in test [5] were 20.9 µM (active), 18.6 µM (active) and 23.5 µM (active), respectively.
Consider `C=CCc1cccc(/C=N/NC(=O)CN2CCN(Cc3ccccc3)CC2)c1O`, for which the AC50 in test [4] is 16.6 µM (active).
With `CCOC(=O)C(C)Oc1cccc2c(=O)n(CC(=O)Nc3ccc4c(c3)OCCO4)ccc12` (stereo not drawn), the compound was called inactive in [1] and in test [5]. The half-maximal activity concentration (AC50) in test [2] was 20.9 µM (active).
In the case of `Cc1cccc(C#Cc2ccccc2)n1`, the compound was classed as inactive in test [1] and in test [4].
As for `Oc1ccc(-c2nc(-c3ccc(F)cc3)c(-c3ccncc3)[nH]2)cc1`, in [6], the liver cell % of control was 85.2% and 83.2% and 90.8%; the parasite % of control was 14.8% (inactive) and 19.2% (inactive) and 29.9% (inactive). The AC50 in test [1] was 23.5 µM (active). Moreover, the compound was classed as inactive in test [4].
For the compound `O=S(=O)(NCCNC/C=C/c1ccc(Br)cc1)c1cccc2cnccc12`, the AC50 was 16.6 µM (active) in test [1], 23.5 µM (active) in [3] and 16.6 µM (active) in test [5].
For `COc1ccc(Nc2nccc(NCCO)n2)cc1`, the compound was classed as inactive in test [1], in test [2], in [3], in test [4] and in test [5].
As for `O=c1ncccn1[C@@H]1O[C@H](CO)[C@@H](O)[C@H]1O`, the call in [2] and in [3] was inactive. Besides, the inhibition in test [7] (at 0.5 µM) was -27.9% (inactive); in test [7] (measured here: combination with BGB IC40, at 0.05 µM), -35.3%; in [7] (setting [19]), -51%; in [7] (setting [20]), -58.9%; in [8] (at 0.5 µM), -74.1% (inactive); in [8] (measured here: combination with BGB at IC20, at 0.5 µM) it was -48.3%. Further, the inhibition in test [8] (measured here: combination with cisplatin at IC20, at 0.5 µM) is -120%; in [9] (at 0.5 µM), -21.4% (inactive); in test [9] (measured here: combo with BGB at IC20, at 0.5 µM), -26.7%; in [9] (measured here: combo with cisplatin at IC20, at 0.5 µM), -23%; in test [10] (at 0.5 µM), -19.3% (inactive); in [10] (measured here: inhibition with BGB combination, at 0.05 µM) it was 1.76%. In addition, the inhibition is -40% in test [10] (measured here: inhibition with cisplatin combination, at 0.05 µM); -6.18% (inactive) in test [11] (at 0.5 µM); -23.5% in test [11] (setting [19]); -12.7% in test [11] (setting [20]); -13.6% (inactive) in test [12] (at 0.5 µM); -17.7% in [12] (measured here: BGB combination, at 0.5 µM). Further, the inhibition in test [12] (measured here: BGB combination, at 5 µM) was -15.1%; in [12] (measured here: cisplatin combination, at 0.5 µM), -10.4%; in test [12] (measured here: cisplatin combination, at 5 µM), -7.02%; in test [13] (BGB combination, concentration series, at 5 µM), -30%; in test [13] (at 0.5 µM), -19.1% (inactive); in test [13] (cisplatin combination, concentration series, at 5 µM), -22.8%. Further, the inhibition in test [14] was -3.28% (inactive); in test [14] (measured here: combo with BGB IC20), -9.39%; in [14] (measured here: combo with cisplatin IC20), 1.77%; in test [15] (at 0.5 µM) it was -5.93% (inactive); in test [15] (cisplatin combination, at 0.5 µM), -27.2%; in test [15] (cisplatin combination, at 5 µM), -19.4%. In addition, the inhibition in test [15] (measured here: BGB IC40 combination 0.05 uM, at 0.05 µM) was -6.16%; in [15] (single agent, at 5 µM), -11.2%; in test [16] (at 0.5 µM), -16.2% (inactive); in test [16] (cisplatin combo, at 5 µM), -19.8%; in test [16] (measured here: BGB IC40 combination, at 0.05 µM), 3.99%; in test [16] (setting [19]) it was -35.7%. The inhibition was -29.5% in [16] (single agent, at 5 µM); -31.3% (inactive) in [17] (at 0.5 µM); -27.5% in [17] (measured here: with BGB IC20 combination, at 0.5 µM); -35.4% in [17] (measured here: with cisplatin IC20 combination, at 0.5 µM); -12.6% in test [17] (single agent, at 0.05 µM); -36.3% in test [17] (single agent, at 5 µM).
Consider `COc1cc2c(cc1O)CC[C@@H]1[C@@H]2CC[C@]2(C)[C@@H](O)CC[C@@H]12`, for which the AC50 in test [18] was 1.32 µM (active); in test [3], 1.48 µM (active); in [5], 3.72 µM (active).
Consider `COc1cc(SC)ccc1C(=O)N1CCC(Cc2ccccc2)CC1`, for which the compound was classed as inactive in [18], in test [2] and in test [3].
In the case of `CN(CCOc1ccc(-c2ccc3c(c2)OCO3)cc1C(C)(C)C)CC(=O)O`, the AC50 in test [5] was 23.5 µM (active).
`O=C(c1ccc(Nc2nccc(-c3cc4ccccc4s3)n2)cc1)N1CCC(N2CCCC2)CC1`: the concentration at half-maximal activity (AC50) was 8.33 µM (active) in test [1]; 8.33 µM (active) in test [2]; 7.42 µM (active) in test [3]; 18.7 µM (active) in [4]; 9.34 µM (active) in test [5].
As for `Nc1ncnc2c1ncn2[C@@H]1O[C@H](CO)C[C@H]1O`, the outcome in test [1] and in [5] was inactive.
In the case of `Oc1ccc(Nc2nc(-c3ccc(Cl)cc3)cs2)cc1`, the AC50 in test [3] is 5.9 µM (active).
Regarding `NC(=O)c1ccc(-c2nc(-c3ccc4c(c3)OCCO4)c(-c3ccccn3)[nH]2)cc1`, the figures for the AC50 in [2] and in test [5] were 13.2 µM (active) and 20.9 µM (active), respectively. Further, the outcome in [4] was inactive.
For `CC(C)N(CCC(=O)c1ccc2ccccc2c1)Cc1ccccc1`, the AC50 in test [18] was 7.42 µM (active); in test [2], 7.42 µM (active); in test [3], 6.61 µM (active); in test [5], 4.17 µM (active).
Consider `O=C1c2ccccc2-c2n[nH]c3cccc1c23`, for which the compound was classed as inactive in test [4].
As to `FC(F)(F)c1ccc(/C=C/c2nc(COc3ccc(CCCCn4ccnn4)cc3)co2)cc1`, the result in test [2] and in test [4] was inactive.
Turning to `O=c1cc(N2CCOCC2)oc2c(-c3ccccc3)cccc12`, the AC50 in [1] is 2.64 µM (active). In addition, the call in test [2] was inactive.
On to `Cc1ccc(NC(=O)c2cccc(N(C)C)c2)cc1NC(=O)c1ccc(O)cc1`, for which the AC50 in test [1] was 0.935 µM (active).

Values taken from PubChem BioAssay.
